Screening data: PubChem, National Center for Advancing Translational Sciences (NCATS)
Cruzain inh noDet = inhibitors of Trypanosoma cruzi cruzain without detergent; P25779; purified cruzain, Z-FR-AMC fluorescence, no detergent; Potency, µM, most hits filed as inhibitors; 200,000 tested, 2.3% active; AID 1476; also: nearly all actives have a fitted effect of over 40% in size
Target sequence (P25779 123-467 limits assumed): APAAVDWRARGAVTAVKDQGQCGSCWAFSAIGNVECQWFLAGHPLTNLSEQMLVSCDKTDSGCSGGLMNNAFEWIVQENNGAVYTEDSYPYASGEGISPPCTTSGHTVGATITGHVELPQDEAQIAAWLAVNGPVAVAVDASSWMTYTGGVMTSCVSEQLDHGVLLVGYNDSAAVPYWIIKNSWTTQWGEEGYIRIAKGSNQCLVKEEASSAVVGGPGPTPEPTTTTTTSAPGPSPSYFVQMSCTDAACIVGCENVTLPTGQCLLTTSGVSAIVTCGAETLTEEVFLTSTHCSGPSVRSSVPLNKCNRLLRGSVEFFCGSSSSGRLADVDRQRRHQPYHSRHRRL
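Purified cruzain at 1.5 nM, pre-incubated 15 min with compound at room temperature in 100 mM sodium acetate pH 5.5, 5 mM DTT, 0.00005% Triton X-100. Reaction started with 2 uM Z-FR-AMC; AMC fluorescence increase over 60 s gives rate.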
Cruzain Triton = inhibitors of Trypanosoma cruzi cruzain with detergent; P25779; purified cruzain, Z-FR-AMC fluorescence, 0.01% Triton; Potency, µM, most hits filed as inhibitors; 200,000 tested, 0.43% active; also: nearly all actives have a fitted effect of over 40% in size
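Read-out: AMC fluorescence (360 nm excitation, 450 nm emission), four reads over 2 min, first-to-third difference used. Conditions: cruzain 1.5 nM, Z-FR-AMC 2 uM, pH 5.5 acetate, 5 mM DTT, 0.01% Triton X-100.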
Large screens that a line does not name were inactive; ! = not active in a repeat. In the library only some 2.5% were active in any assay of this set; here they are far more common. Calls follow the shape of the dose curve; as a rule, active = well fitted curve in the direction sought with a large enough effect; inconclusive = small, poorly fitted or top-dose-only effect, or another doubt; inactive = no such curve, though single readings can be large; an effect the other way counts as inactive or inconclusive.

COc1ccc(-c2cn3c(n2)sc2cc(C(=O)Nc4ccc(F)cc4Cl)ccc23)cc1	none
Cc1cc(=O)oc2cc(OCC(=O)Nc3c(C(C)C)cccc3C(C)C)ccc12	none
Cc1noc(C)c1-c1nccc(NCc2ccccc2)n1	none
CCOC(=O)c1cc(-c2ccccc2)n(-c2cccc(C(=O)N(C)c3ccc(C)cc3)c2)c1C	none
COc1ccc(CCNC(=O)C2(c3cccs3)CCOCC2)cc1	none
COc1cc(Cl)c(C)cc1NC(c1ccccc1)c1nnc(-c2ccccc2Cl)o1 (stereo not drawn)	Cruzain inh noDet 16µM
COc1ccc(-c2cn3c(n2)sc2cc(C(=O)NC4CCCCCC4)ccc23)cc1	none
Cc1cc(C(=O)Nc2sc3c(c2C#N)CCC(C)C3)cs1 (stereo not drawn)	Cruzain inh noDet inconclusive
COc1cccc2cc(/C(C)=N/Nc3nc(-c4cc(C)ccc4C)cs3)c(=O)oc12	Cruzain inh noDet 5.01µM
CC(C)C(=O)NC(c1ccco1)c1ccc2cccnc2c1O (stereo not drawn)	none
CCc1cc(=O)oc2c(CN3CCCC3)c(O)c(Cl)cc12	Cruzain inh noDet inconclusive, Cruzain Triton 28µM
Cc1ccc(C)c(CN2C(=O)c3ccccc3Sc3ccc(C(=O)NCc4cccs4)cc32)c1	Cruzain inh noDet inconclusive
CCOc1ccc2c(c1)c(=O)c(C(=O)c1ccc3c(c1)OCO3)cn2Cc1cccc(F)c1	none
CC(=O)Nc1ccc(S(=O)(=O)N(C)c2ccccc2)cc1	none
CCOC(=O)CNC(=O)O[C@@H]1Cc2cc(OC)ccc2O[C@H]1c1cccc(OC)c1	none
Cc1cccc(NC(=O)Cn2cc(S(=O)(=O)c3ccc(F)cc3)c(=O)c3cc4c(cc32)OCO4)c1	Cruzain inh noDet inconclusive
Cc1ccc(NC(=O)CN(C)S(=O)(=O)c2ccc3c(c2)n(C)c(=O)c(=O)n3C)cc1F	none
CCOC(=O)C1=C(N)n2c(s/c(=C\c3cccs3)c2=O)=C(C(=O)OCC)C1c1cccs1 (stereo not drawn)	Cruzain inh noDet 2µM
CNCCCCCCCCSc1nc(C(C)C)ccc1C(=O)c1cccs1	none
C[C@H](CC(=O)O)C(C(=O)O)C(=O)O	none
CCC(C)c1ccc2oc(-c3ccc(NC(=O)c4ncn[nH]4)cc3)nc2c1 (stereo not drawn)	Cruzain inh noDet 4µM
O=C1c2ccccc2C(=O)N1SC1CCCCC1	Cruzain inh noDet 6.3µM, Cruzain Triton 14µM
COc1ccc2[nH]c(=O)c(CN(CCO)S(=O)(=O)c3c(C)ccc4nsnc34)cc2c1	none
N#CCCn1c(SCC(=O)c2c[nH]c3ccccc23)nc2ccccc21	Cruzain inh noDet inconclusive
O=[N+]([O-])c1cc(S(=O)(=O)N2CCCC2)ccc1N/N=C1/CCCc2ccccc21	Cruzain inh noDet 16µM
Cn1c(C(=O)NCCN2CCc3ccccc3C2)cc2c(=O)n(C)c3ccccc3c21	Cruzain inh noDet inconclusive, Cruzain Triton 25µM
Cc1cc(NC(=O)c2cc(-c3ccccc3C)nc3ccccc23)no1	none
Cc1cc(C)c(Cn2c3ccccc3c3cnn(CC(=O)NC4CCC(C)CC4)c(=O)c32)c(C)c1 (stereo not drawn)	Cruzain inh noDet 2µM
COc1ccc(N2CCN(C(=O)CS(=O)(=O)c3cccc4nsnc34)CC2)cc1	none
O=C(Nc1ccc(C(=O)N2CCN(c3cccc(Cl)c3)CC2)cc1)c1nsc2ccccc12	Cruzain inh noDet 10µM
NNC(=O)CS(=O)(=O)Nc1ncccn1	none
COCCNC(=O)CSc1nc2cc3c(cc2c(=O)n1CCCC(=O)NCc1ccc2c(c1)OCO2)OCO3	none
CCC(C)c1ccccc1NC(=O)COC(=O)c1ccc(N2CCCC2)c([N+](=O)[O-])c1 (stereo not drawn)	none
Cc1sc(NC(=S)NC(=O)CCc2ccccc2)c(C(N)=O)c1C	Cruzain inh noDet 4µM
CS(=O)(=O)N1CCN(c2ccc(NC(=O)CSc3ccc(Cl)cc3)cc2)CC1	Cruzain inh noDet 4µM
CCOC(=O)C1=C(N)n2c(s/c(=C\c3cccnc3)c2=O)=C(C(=O)OCC)C1c1cccnc1 (stereo not drawn)	Cruzain inh noDet inconclusive
COc1ccc(-n2cc(C(=O)N(C)c3cc(C)ccc3OC)c3ccccc3c2=O)cc1	none
CN1C[C@@H](CO)C=C2c3cccc4[nH]cc(c34)CC21 (stereo partly drawn)	Cruzain inh noDet 40µM
COCC(=O)Nc1nnc(-c2cccs2)s1	none
CCC(=O)N1c2ccc(C)cc2C2=NNC(=S)NC21O (stereo not drawn)	Cruzain inh noDet 0.63µM, Cruzain Triton inconclusive
CCOC(=O)c1c(NC(=O)c2ccccc2Cl)sc2c1CCCC2	none
O=C(Nc1nc2ccccc2s1)c1cccn(Cc2ccccc2)c1=O	none
COC(=O)CCCC(=O)O	none
CCn1c(-c2cc(Br)cc(OC)c2O)nc2cc(S(=O)(=O)N(C)C)ccc21	Cruzain inh noDet 20µM
CCOc1ccccc1OCCCC(=O)OCC(=O)Nc1cccc(Cl)c1	none
O=C(O)c1ccc(S(=O)(=O)c2ccccc2)cc1	none
CCOc1ccc(NC(=O)c2cc(S(=O)(=O)NC3CCCC3)ccc2F)cc1	none
COc1cc2c(cc1NC(=O)C(C)Sc1cccc[n+]1[O-])oc1ccccc12 (stereo not drawn)	Cruzain inh noDet inconclusive
CC1CCCN(c2ccc(/C=C(\C#N)c3nn(-c4ccccc4)c(N)c3C#N)cc2[N+](=O)[O-])C1 (stereo not drawn)	none
O=C(O)c1cc(O)c2c(c1)[C@H]([C@H]1c3cc(C(=O)O)cc(O)c3C(=O)c3c(O[C@@H]4OC(CO)C(O)C(O)C4O)cccc31)c1cccc(O[C@@H]3OC(CO)C(O)C(O)C3O)c1C2=O (stereo partly drawn)	Cruzain inh noDet inconclusive, Cruzain Triton 16µM
COc1ccccc1CC(=O)Nc1cc2oc3ccccc3c2cc1OC	none
C=CCSc1nnc(CSc2nc3sc4c(c3c(=O)[nH]2)CCCC4)n1-c1ccccc1	none
Cc1ccc(SCc2ccc(C(=O)Nc3cccc([N+](=O)[O-])c3)cc2)cc1	Cruzain inh noDet 20µM
O=C(Nc1cccc(-c2nc3cccnc3s2)c1)c1cccc(Br)c1	none
CCOC(=O)c1sc2ccccc2c1S(=O)(=O)N1CCN(c2cccc(OC)c2)CC1	none
CCOC(=O)c1sc2ccccc2c1S(=O)(=O)N1CCN(c2ccccc2)CC1	Cruzain inh noDet 32µM
O=C(CN1CCc2ccccc21)Nc1ccc2c(c1)OCO2	Cruzain inh noDet 12.6µM
Cc1ccc(N2CC(c3nc(-c4ccc(Cl)cc4)no3)CC2=O)cc1F (stereo not drawn)	none
CC1CCc2c(sc(NC(=O)COc3ccccc3C(C)(C)C)c2C#N)C1 (stereo not drawn)	none
O=C1c2ccccc2OC2(C=Cc3ccccc3O2)N1Cc1ccccc1 (stereo not drawn)	Cruzain inh noDet 25µM
Cc1ccc(C)c(S(=O)(=O)c2nnn3c2nc(Nc2ccc(F)c(Cl)c2)c2sccc23)c1	none
COc1ccc(C(=O)Nc2ccc3nc(SCC(=O)N4CCc5ccccc54)sc3c2)cc1	none
N#CCc1c(C#N)c(N)nc(N2CCN(Cc3ccc4c(c3)OCO4)CC2)c1C#N	none
Cc1ccc(S(=O)(=O)c2cn(CC(=O)Nc3cccc(Cl)c3)c3ccccc3c2=O)cc1	Cruzain inh noDet 32µM
Cc1oc(-c2ccc(Cl)cc2)nc1CS(=O)CC(=O)NCc1ccc(Cl)cc1 (stereo not drawn)	none
COc1cc(OC)cc(C(=O)NC(=S)Nc2cc3oc4ccccc4c3cc2OC)c1	Cruzain inh noDet 4µM
O=c1c(CCc2ccccc2)nc2cncnc2n1Cc1ccccc1	Cruzain inh noDet 3.2µM
Nc1nc(Nc2ccccc2F)sc1C(=O)c1ccc(Cl)cc1	none
